Screening results (PubChem BioAssay)
Shown is part of a subset that was picked to be rich in hits.
miR122 inh: raises miR-122 sensor activity in Huh7 cells. Huh7 psiCHECK-miR122 Renilla luciferase sensor, 48 h. activation, % at 12.5 µM. 340,000 compounds, 0.14% hits. AID 623901;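 active means mean activation of 30% or more, with every replicate also reaching 30%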;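 further: higher luciferase signal means stronger suppression of miR-122 activity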
Large screens that a line does not name were inactive.

C[C@H]1CN([C@@H](C)CO)C(=O)Cc2cc(NC(=O)Nc3ccc(C(F)(F)F)cc3)ccc2O[C@H]1CN(C)S(=O)(=O)c1ccc(F)cc1	none
C[C@@H]1CN([C@@H](C)CO)C(=O)Cc2cc(NC(=O)Nc3cccc4ccccc34)ccc2O[C@@H]1CN(C)C(=O)NC1CCCCC1	none
Cc1ccc(S(=O)(=O)Nc2ccc3c(c2)C(=O)N([C@@H](C)CO)C[C@H](C)[C@H](CN(C)C(=O)Nc2ccc(F)cc2)OCCCC[C@@H](C)O3)cc1	none
C[C@@H]1CN([C@@H](C)CO)C(=O)c2cc(C#Cc3ccccc3)cnc2O[C@H]1CN(C)Cc1ccccn1	none
CCCNC(=O)N(C)C[C@@H]1Oc2cc(C#CC(C)C)ccc2S(=O)(=O)N([C@H](C)CO)C[C@H]1C	none
C[C@H](CO)N1C[C@H](C)[C@H](CN(C)Cc2ccccn2)Oc2cc(-c3cncnc3)ccc2S1(=O)=O	none
C/C=C/c1cnc2c(c1)C(=O)N([C@H](C)CO)C[C@H](C)[C@H](CN(C)C(=O)Nc1cccc(OC)c1)O2	none
C[C@@H]1CN([C@H](C)CO)C(=O)c2cccc(NC(=O)Nc3ccccc3)c2O[C@H]1CN(C)Cc1ccc(C(F)(F)F)cc1	none
C/C=C/c1cnc2c(c1)C(=O)N([C@H](C)CO)C[C@@H](C)[C@H](CN(C)S(=O)(=O)c1cccs1)O2	none
C[C@H](CO)N1C[C@H](C)[C@@H](CN(C)CC2CCCCC2)Oc2c(NC(=O)c3ccncc3)cccc2C1=O	none
C[C@@H]1CN([C@@H](C)CO)C(=O)c2cc(NC(=O)CCC(F)(F)F)ccc2O[C@@H]1CN(C)C(=O)Nc1ccc2c(c1)OCO2	none
CC(=O)N(C)C[C@H]1Oc2cc(C#C[C@@H](C)O)ccc2S(=O)(=O)N([C@H](C)CO)C[C@@H]1C	none
CO[C@H]1CN(C)C(=O)c2cc(NC(=O)c3ccc(F)cc3)ccc2OC[C@H](C)N(C)C[C@H]1C	none
CCCNC(=O)N1C[C@H](C)[C@@H](OC)CN(C)C(=O)c2cc(NS(=O)(=O)CC)ccc2OC[C@@H]1C	none
O=C(NNS(=O)(=O)c1ccc(Cl)cc1)c1cccs1	none
COC(=O)c1ccc2c(c1)C(C)(C)C(/C=C/c1ccc(OC)c(OC)c1OC)=[N+]2C	miR122 inh 40
Cc1ccc(-c2ccc3c(c2)O[C@H](CN(C)Cc2cccc(C(=O)O)c2)[C@@H](C)CN([C@@H](C)CO)S3(=O)=O)cc1	none
CCC(=O)N(C)C[C@@H]1Oc2ncc(C#Cc3ccc(OC)cc3)cc2C(=O)N([C@H](C)CO)C[C@H]1C	none
Cc1sc2ncnc(N/N=C/c3ccccc3O)c2c1C	miR122 inh 37
CCCNC(=O)N1C[C@@H](C)[C@@H](OC)CN(C)C(=O)c2cc(NS(=O)(=O)CC)ccc2OC[C@H]1C	none
Cc1ccc(S(=O)(=O)N(C)C[C@H]2Oc3ccc(NC(=O)Nc4ccc(C(F)(F)F)cc4)cc3C(=O)N([C@H](C)CO)C[C@H]2C)cc1	none
C[C@@H]1CN([C@H](C)CO)S(=O)(=O)c2ccc(C#Cc3ccccn3)cc2O[C@@H]1CN(C)Cc1cccc(F)c1	none
C[C@@H]1CN([C@H](C)CO)S(=O)(=O)c2ccc(Br)cc2O[C@H]1CN(C)Cc1ccccn1	none
COc1cccc(-c2cnc3c(c2)C(=O)N([C@H](C)CO)C[C@H](C)[C@@H](CN(C)Cc2ccccc2)O3)c1	none
COc1cccc(NC(=O)N(C)C[C@@H]2Oc3ncc(C#Cc4cccnc4)cc3C(=O)N([C@@H](C)CO)C[C@@H]2C)c1	none
COc1cccc(NS(=O)(=O)c2cc(C)sc2C)c1	none
Cc1ccccc1NCN1C(=O)C2C3C=CC(C3)C2C1=O (stereo not given)	miR122 inh 34
C[C@H]1CN([C@@H](C)CO)C(=O)c2cccc(NC(=O)C3CCCCC3)c2O[C@@H]1CN(C)Cc1ccc(C(F)(F)F)cc1	none
CCC(=O)N(C)C[C@H]1Oc2cc(-c3cccc(C#N)c3)ccc2S(=O)(=O)N([C@H](C)CO)C[C@H]1C	none
C[C@@H]1CCCCO[C@@H](CN(C)Cc2ccc3c(c2)OCO3)[C@H](C)CN([C@H](C)CO)C(=O)c2cc(NC(=O)Nc3ccc(C(F)(F)F)cc3)ccc2O1	miR122 inh 34
CCCCNC(=O)Nc1nnc(-c2ccc(OCC)cc2)o1	miR122 inh 36
CC(C)C#Cc1ccc2c(c1)O[C@@H](CN(C)C(=O)CN(C)C)[C@H](C)CN([C@H](C)CO)S2(=O)=O	none
CCCN1C[C@@H](C)[C@H](OC)CN(C)C(=O)c2ccc(NS(C)(=O)=O)cc2OC[C@@H]1C	none
C[C@@H]1CN([C@@H](C)CO)C(=O)c2cc(NC(=O)Nc3ccc(C(F)(F)F)cc3)ccc2O[C@@H]1CN(C)CC1CCCCC1	miR122 inh 40
CC(C)CC#Cc1ccc2c(c1)O[C@@H](CN(C)C(=O)NC1CCCC1)[C@@H](C)CN([C@@H](C)CO)S2(=O)=O	none
COCC#Cc1cnc2c(c1)C(=O)N([C@H](C)CO)C[C@@H](C)[C@H](CN(C)C(=O)Cc1ccccc1)O2	none
COc1ccccc1-c1cnc2c(c1)C(=O)N([C@@H](C)CO)C[C@H](C)[C@@H](CN(C)C(=O)c1ccccc1)O2	none
CCC(=O)Nc1ccc2c(c1)OC[C@H](C)NC[C@H](C)[C@H](OC)CN(C)C2=O	none
CCCNC(=O)Nc1ccc2c(c1)C(=O)N(C)[C@@H]1CC[C@H](CC(=O)NCC3CCCCC3)O[C@H]1CO2	miR122 inh 33
